SUMO HTRF inh = SUMOylation inhibition. AID 2006. HTRF SUMOylation assay, SAE1/SAE2 + UBC9, in vitro. P63279. inhibition, % at 35 µM. actives 0.36% (n = 290,000); in the data active means inhibition above about 50%, passing the limit was not always enough
NTR1 agonist = NTR1 (human) agonism. actives 0.17% (n = 330,000). activation, % at 20 µM. P30989. AID 493036. NTR1-U2OS beta-arrestin-GFP spot imaging, agonist mode;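 active means activation at or above 40% of the spot to cytoplasm intensity ratio, with at least 20 cells analyzed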;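 further: 0% = DMSO without peptide and 100% = 100 nM NTR1 peptide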
Target sequence (P30989 whole entry, looked up): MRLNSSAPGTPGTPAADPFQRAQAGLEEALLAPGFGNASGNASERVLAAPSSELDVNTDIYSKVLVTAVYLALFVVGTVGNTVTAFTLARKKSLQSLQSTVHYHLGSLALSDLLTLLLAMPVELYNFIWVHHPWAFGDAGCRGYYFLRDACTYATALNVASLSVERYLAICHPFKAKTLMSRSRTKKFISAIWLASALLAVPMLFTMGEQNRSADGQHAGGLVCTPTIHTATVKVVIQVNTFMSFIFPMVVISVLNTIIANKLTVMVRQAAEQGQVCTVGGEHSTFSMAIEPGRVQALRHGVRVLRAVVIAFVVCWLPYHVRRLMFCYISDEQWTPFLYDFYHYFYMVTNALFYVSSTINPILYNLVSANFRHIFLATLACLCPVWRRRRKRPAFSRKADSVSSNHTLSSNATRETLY
H9c2 protect = myocardial damage modulation in H9c2 cells | H9c2 cardiomyocytes, H2O2 injury protection, ATPLite, 2 h | protection from H2O2 cell death, % at 20 µM | AID 588492 | actives 0.63% (n = 360,000);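 active means compounds giving at least 50% protection of heart cells from peroxide-induced death in the single-dose screen, raw or plate-pattern-corrected value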;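 further: 0% = DMSO wells with peroxide and 100% = DMSO wells without peroxide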
ALR H2O2 inh = human ALR oxidase inhibition via reduced H2O2 | P55789 | purified ALR, DTT oxidation, H2O2 HRP-luminol luminescence | inhibition, % (no concentration beside the values) | actives 3.8% (n = 290,000);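 active means mean replicate inhibition above about 79%, with every replicate also reaching it, limit read from the data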
An asterisk follows results filed as active; / = not tested or not shown. A selection: hits, their analogues and other compounds. The true share with any hit is near 3.9%.

SMILES	SUMO HTRF inh	NTR1 agonist	H9c2 protect	ALR H2O2 inh
C#CCNC(=O)C1=C[C@@H](c2coc3ccccc3c2=O)C[C@@H](OCCCCO)O1	-2	-2	8	4
CCCn1nc(NS(=O)(=O)c2cccc3nonc23)c2cc3cccc(C)c3nc21	1	4	-2	97*
Cc1ccc(Oc2nc3ccccn3c(=O)c2/C=C(\C#N)C(=O)NC2CCS(=O)(=O)C2)c(C)c1 (configuration not stated)	9	1	1	84*
O=C(NC(O)C(=O)c1cccs1)c1cccnc1 (configuration not stated)	20	3	83*	0
COc1ccc(/C=N/NC(=O)C2COc3ccccc3O2)cc1OC (configuration not stated)	5	2	2	-2
O=C(CSc1ccccc1C(=O)N1CCN(c2ccccc2)CC1)N1CCCC1	/	-1	-2	98*
O=C(/C=C/c1ccc(O)c(O)c1)c1ccc(S(=O)(=O)N2CCCCCC2)cc1	21	23	74*	7
COc1ccc(C2C(C#N)=C(N)Oc3cc(N)ccc32)cc1 (configuration not stated)	13	3	-1	95*
COc1ccc(CNc2nc3ccccc3n2C(C)C)c(O)c1	5	5	-8	99*
CCSc1nnc(-c2cc(Br)ccc2N=Cc2c(C)[nH]n(-c3ccccc3)c2=O)c(=O)[nH]1	8	3	-12	11
COc1cc(N=Nc2c(C)n(C)n(-c3ccccc3)c2=O)ccc1N	-21	0	2	98*
Fc1ccc(NCc2nnc(SCc3nnc(-c4ccccc4)o3)n2Cc2ccccc2)cc1	8	-2	-5	/
CCOC(=O)c1ccc(NC(=O)CSc2nc3sc(C(=O)O)c(C)c3c(=O)[nH]2)cc1	-3	-1	0	98*
COc1ccc(NC2CCCN(C(=O)c3csc(C(C)C)n3)C2)cc1OC (configuration not stated)	3	0	-2	99*
CCCNC(=O)c1cc(-c2ccco2)on1	16	2	-5	3
CCOC(=O)C(C)Sc1ncnc2c1nnn2-c1ccc(F)cc1 (configuration not stated)	3	3	3	96*
COc1ccccc1/C=C/C(=O)NCC(=O)N/N=C/c1ccc2c(c1)OCO2	24	-2	12	88*
Cc1cc(=O)[nH]c(SCC(=O)Nc2ccc(S(N)(=O)=O)cc2)n1	27	0	-5	99*
c1ccc(CCCN2CCN(c3ccccc3)CC2)cc1	2	0	-2	86*
COc1ccc(/C=C2\CCCC(C(=O)C(F)(F)F)=C2O)cc1	-7	-3	-1	20
NS(=O)(=O)c1ccc(CCNc2ccn3nc(-c4ccc(OCCN5CCOCC5)cc4)cc3n2)cc1	/	/	66*	/
N#C/C(=C\c1ccc(OCc2ccc(Cl)cc2)cc1)C(=O)Nc1cccc(C(=O)O)c1	54*	0	-13	1
CCN(C(=O)COc1ncnc2ccccc12)C1CCCCC1	/	-4	0	/
COc1cccc(NCc2nnc(SCC(=O)N(C)C3CCS(=O)(=O)C3)n2C2CCCCC2)c1 (configuration not stated)	2	0	0	17
Cc1cc(C(=O)NNc2c(Cl)cccc2Cl)no1	6	1	-2	16
SMILES	SUMO HTRF inh	NTR1 agonist	H9c2 protect	ALR H2O2 inh
C=CCn1c(SCC(=O)Nc2ccccc2C)nc2sc(C)c(C)c2c1=O	5	2	-6	-3
COc1ccc(CN(C)C(=O)Cn2cnc3c(SC)nc(N)nc32)cc1OC	/	-3	-14	/
COc1cc(C2Nc3cc(C)c(C)cc3NC3=C2C(=O)CC(C)(C)C3)ccc1OC(C)=O (configuration not stated)	14	2	1	80*
O=C(CSc1ccccn1)N1CCN(c2ccccc2)CC1	1	-1	-2	71
COCCSc1ccccc1C(=O)N1CCN(c2ccccc2)CC1	7	3	6	87*
N#C/C(=N/O)c1nc(-c2ccc(F)cc2)cs1	20	-1	-12	98*
Cc1noc(C)c1COc1ccc(C(=O)OCC(=O)Nc2ccc3ccccc3c2)cc1	-9	1	-2	-3
CCN(C(=O)c1cc(S(=O)(=O)N2CCCC2)ccc1C)C1CCS(=O)(=O)C1 (configuration not stated)	/	1	4	-4
Cc1cc(O)ccc1N=Cc1c(C(F)(F)F)[nH][nH]c1=O	14	0	-10	99*
O=[N+]([O-])c1ccccc1CNCCCCCO	/	6	4	21
O=C(NCc1ccco1)c1cc(=O)c2ccccc2o1	12	2	20	0
CCOc1cc(/C=N/NC(=O)c2c(-c3ccccc3)noc2C)ccc1O	18	2	-2	96*
COc1ccc(C(=O)NNC(=S)NC(=O)c2cccc([N+](=O)[O-])c2)cc1	/	-1	17	98*
COc1ccc(-c2nc(C#N)c(NCc3ccc(C)cc3)o2)cc1OC	15	9	-5	-5
COc1cccc(C2Nc3ccc4ccccc4c3C3=C2C(=O)CC(C)(C)C3)c1OCC(=O)O (configuration not stated)	32	0	-4	52
COc1ccc(OC)c(N(CC(=O)Nc2cccnc2)S(=O)(=O)c2ccc(OC)c(OC)c2)c1	0	0	50*	-7
COc1ccccc1C1Nc2ccccc2NC2=C1C(=O)CC(C)(C)C2 (configuration not stated)	12	0	-4	99*
Cn1c(=O)c2[nH]c(N=NNc3ccccc3F)nc2n(C)c1=O	9	-1	3	98*
COc1ccc([C@@H]2C[C@@H](c3ccccc3)Oc3cc(OC)cc(OC)c32)cc1	0	1	-8	/
Cc1c(Cl)cccc1NC(=O)Cc1cccs1	-9	0	2	-1
CSc1nc2ccc(S(=O)(=O)Nc3c(C)n(C)n(-c4ccccc4)c3=O)cc2s1	12	0	106*	99*
Nc1nonc1NC(=O)CSc1nc2ccccc2s1	18	0	-16	98*
COc1cc(/C=C2\SC(=S)N(CCC(=O)Nc3cccc(O)c3)C2=O)cc(OC)c1OC	-3	15	67*	-1
O=C(CCCN1C(=O)/C(=C/c2ccc3c(c2)OCO3)SC1=S)Nc1cccc(C(=O)O)c1	10	2	5	/
COC(=O)Cc1[nH]n(-c2nc3ccccc3s2)c(=O)c1C(C)=Nc1ccc(C)cc1	14	0	-28	98*
SMILES	SUMO HTRF inh	NTR1 agonist	H9c2 protect	ALR H2O2 inh
COC(=O)c1ccc(C2c3[nH]c4ccccc4c3C[C@H]3C(=O)N(C)CC(=O)N23)cc1 (some centres not stated)	17	-2	6	-4
CC(=O)Nc1ccc(S(=O)(=O)NCC2CCC(C(=O)NCCCN3CCCC3=O)CC2)cc1 (configuration not stated)	-2	0	16	-4
Cc1ccc(C(=O)Nc2nc(=O)n(C)s2)cc1	-16	-2	-16	12
CN(C)c1nc(-c2ccccn2)nnc1-c1ccccc1	10	1	67*	-4
O=C(Nc1ccon1)c1sc2cc(F)ccc2c1Cl	4	0	-8	-7
Cc1ccc(CN2C3=NCCN3c3ccccc32)cc1	6	-1	-6	/

From PubChem
